# Source: PubChem BioAssay (Sanford-Burnham Center for Chemical Genomics)
# The list is not random: actives were taken first. Their share in the collection is about 28%.
# CYP2C19 act = activators of human cytochrome P450 2C19 | 96,000 tested, under 10 active | activation factor at 5 µM | recombinant CYP2C19, luciferin-H EGE luminescence; hits give high values; 0 = fully inhibited enzyme, 1 = untreated enzyme;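 active = activation factor of at least 2 at 5 µM in the primary screen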;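 also: 0 = wells with 2.5 mM tranylcypromine and 1 = vehicle-only wells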
# Target sequence (P33261 whole entry, looked up): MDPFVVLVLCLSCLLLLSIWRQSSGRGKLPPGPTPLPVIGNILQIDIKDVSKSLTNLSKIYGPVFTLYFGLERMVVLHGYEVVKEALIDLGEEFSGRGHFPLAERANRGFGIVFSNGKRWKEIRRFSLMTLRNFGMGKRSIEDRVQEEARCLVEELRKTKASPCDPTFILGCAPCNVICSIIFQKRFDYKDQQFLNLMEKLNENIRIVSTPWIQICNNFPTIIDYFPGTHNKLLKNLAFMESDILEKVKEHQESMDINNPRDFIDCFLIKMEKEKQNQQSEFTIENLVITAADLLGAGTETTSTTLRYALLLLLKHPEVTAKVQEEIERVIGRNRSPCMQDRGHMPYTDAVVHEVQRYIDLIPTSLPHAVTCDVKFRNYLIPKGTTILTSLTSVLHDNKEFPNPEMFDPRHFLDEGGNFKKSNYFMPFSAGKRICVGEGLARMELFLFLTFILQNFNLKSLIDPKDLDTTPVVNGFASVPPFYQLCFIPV
# CYP2C9 activ = activators of human CYP2C9. P11712. 96,000 compounds, 1.4% hits. recombinant CYP2C9, luciferin-H conversion, luminescence; hits give high values; factor 1 = untreated enzyme, 0 = blocked. activation factor at 5 µM;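 active = activation factor of 2 or more for CYP2C9 at a 5 µM dose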;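 also: 0 = sulfaphenazole-blocked wells and 1 = vehicle-only wells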
# CYP2C9 inh = blocks human cytochrome P450 2C9; inhibition, % at 5 µM; 96,000 compounds, 20% hits; CYP2C9 Supersomes, luciferin-H conversion, luminescence;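 active = blocking of liver enzyme CYP2C9 beyond about 50% at 5 µM, limit read from the data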
# Mac1 fbg enh = enhancers of human CD11b/CD18 binding to fibrinogen; K562 CD11b/CD18 adhesion to fibrinogen, ATPlite luminescence; activation, % at 10 µM; 93,000 compounds, 0.07% hits; AID 1499;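 active = 10 µM primary screen giving 50% or more activity, confirmed by 40% or more on retest at that dose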
# Mac1 fbg inh = blocks human CD11b/CD18 adhesion to fibrinogen. K562 CD11b/CD18 adhesion to fibrinogen, ATPlite luminescence; Mn2+ added to activate the integrin. inhibition, % at 10 µM. P05107+P11215. 93,000 compounds, 0.54% hits. AID 1497;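 active = primary inhibition of 50% or more at 10 µM, then 40% or more on retest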
# CYP2C19 inh = human CYP2C19 inhibition. AID 778. inhibition, % at 5 µM. 96,000 compounds, 21% hits. CYP2C19 Supersomes, luciferin-H EGE luminescence, 30 min;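 active = CYP2C19 inhibition above a set limit at 5 µM in the primary screen, cut at about 50% in these data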;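 also: plate controls were negative control wells for no effect and 2.5 mM tranylcypromine positive control for full effect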
# Active calls of the source: *; . = not tested or not shown.
SMILES,CYP2C19 act,CYP2C9 activ,CYP2C9 inh,Mac1 fbg enh,Mac1 fbg inh,CYP2C19 inh
COc1ccc([C@@H]2[C@H]3C(=O)N(c4cccc(C(F)(F)F)c4)C(=O)[C@H]3ON2C)cc1,0.5,0.6,36.6,-2.1,-23.3,54.8*
CC1Cc2ccccc2N1C(=O)CN1C(=O)CN(C)C(=O)c2ccccc21 (stereo unspecified),1.1,1.3,-30.9,-3.2,-1.9,-7.6
CCOC(=O)Cn1nnnc1C(C(C)C)N(Cc1cccs1)Cc1cc2cc(C)ccc2[nH]c1=O (stereo unspecified),0.2,0.4,64.4*,1.3,4.1,83.5*
CCCCCn1cnc2sc(-c3ccccc3)cc2c1=O,0.6,0.4,58.3*,.,.,44.3
CCCOc1ccc(C2C(=O)N(C3CCCCCC3)CC(=O)N2Cc2ccco2)cc1OC (stereo unspecified),1,0.7,27.3,-1.3,2.9,4.1
CCc1ccc(CNc2ccc(N3CCN(C(C)=O)CC3)cc2)cc1,0.4,0.6,37.5,3.6,5.9,55.5*
COc1ccc(CNS(=O)(=O)c2ccc(S(=O)(=O)N3CCCCC3)cc2)cc1,0.8,0.7,32.9,-4.8,3.9,21.6
CCOc1ccc(C(O)C(CN2CCOCC2)c2ccccc2)cc1 (stereo unspecified),0.7,1,1.3,4.6,20.4,29.0
CCOc1cc(CNCCO)cc(Br)c1OCc1ccc(Cl)cc1Cl,0.6,1.1,-7.0,.,.,38.1
COC(=O)C1C(=O)OC(C)(C)C1C(C)C(=O)c1ccccc1 (stereo unspecified),0.2,0.8,19.2,-1.7,-23.9,79.1*
CN(Cc1nc(-c2cccnc2)no1)S(=O)(=O)c1ccc2ccccc2c1,0.1,0.7,27.4,-2.8,-9.4,86.0*
Clc1ccc(CSc2nnc(-c3sccc3-n3cccc3)o2)cc1,0.7,0.5,46.4,.,.,33.9
CC(=O)c1c(C)[nH]c(C(=O)Nc2ccc(C)c(C)c2)c1C,0.6,0.4,64.7*,1.1,-31.7,37.4
O=C(Nc1nc(-c2ccccn2)cs1)c1ccc(Br)s1,1.2,0.6,43.2,-3.1,-1.4,-17.6
Cc1ccc2[nH]c3c(N4CCOCC4)ncnc3c2c1,0.9,0.7,33.3,-2.8,3.3,11.7
COc1ccc(NC(=O)CSc2nnc(-c3ccccc3C)n2N)cc1,0.4,0.3,74.1*,-3.1,-7.0,57.6*
S=C(Nc1ccc2c(c1)OCO2)NC1CCN(Cc2ccccc2)CC1,0.8,0.9,5.3,-1.0,2.2,17.7
COCCNC(=O)C1CC(c2cccc([N+](=O)[O-])c2)=NO1 (stereo unspecified),1.1,1.2,-19.9,-0.3,1.1,-5.5
Cc1cccc(C(=O)NCCN(C)C)c1,1,1,2.4,-1.5,-18.5,-1.0
O=C(CCN1C(=O)c2ccccc2C1=O)Nc1ccc(-c2nc3ccccc3o2)cc1,1,0.9,14.7,71.6,-54.4,4.6
Cc1[nH]c2ccccc2c1C(c1ccccn1)N1CCC(C(N)=O)CC1 (stereo unspecified),0.5,1.1,-6.3,-2.7,15.5,50.7*
COc1cc(NS(=O)(=O)c2ccc(NC(=O)COc3ccc(C)cc3)cc2)nc(OC)n1,0.7,0.2,81.6*,-1.3,-8.0,25.2
CCCCn1c(NC(=O)c2ccccc2Cl)c(C#N)c2nc3ccccc3nc21,0.9,0.6,36.2,-9.0,105.7*,8.9
OC(COc1ccc(Cl)c2ccccc12)CN1CCN(c2ccccn2)CC1 (stereo unspecified),0.1,0.4,59.1*,3.5,-2.1,91.7*
CCOC(=O)Cn1cc(C(=O)c2cccs2)c2ccccc21,0,0.1,94.5*,-2.1,-2.3,96.8*
Cn1cccc1/C=N/n1cnnc1,1,1,0.3,0.0,-19.0,0.3
CC(C)c1ccccc1NC(=O)C1CN(S(=O)(=O)c2ccccc2)CCN1S(=O)(=O)c1ccccc1 (stereo unspecified),.,.,.,2.9,9.8,.
COc1ccccc1N1CCN(C(=O)C2CCN(S(=O)(=O)c3ccc(F)cc3)CC2)CC1,1,0.9,5.0,-3.7,10.7,0.0
Cc1cc(C)c(C)c(S(=O)(=O)N2CCC(C(=O)OCC(=O)N3c4ccccc4NC(=O)C3(C)C)CC2)c1C,0.3,1.6,-59.7,19.1,-8.1,70.1*
